# Several values for one entry are separate records, joined by “and”; a condition that tells them apart may be missing. Identical values can stand only once. About 2,000 (36%) of roughly 5,500 compounds were called active. Another 18% or so got no clear call; they are omitted. The list shows a part of the results. Unmarked numbers belong to inactive results. Rule as the data show it: active = normalized growth mostly below about 0.91 (no sharp cut-off); inconclusive = no clear call, values can overlap the other calls; inactive = mostly above about 0.92.
# Experiment: chemical genetic growth profiling, strain panel (AID 1159580);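 also: tested at 20 µM; growth read once vehicle control cultures reached saturation at 30 °C; 1 = growth at the plate median or of vehicle wells; lower values mean less growth of the strain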
# Conditions: S. cerevisiae deletion strains, growth OD
compound,measurement,setting,value
CCN(CC)C(=S)SSC(=S)N(CC)CC,normalized growth,"locus YAL013W, strain DEP1, hits give low values",0.0629 (active) and 0.897 (active)
same,normalized growth,"locus YAL021C, strain ccr4, hits give low values",0.0672 (active)
same,normalized growth,"locus YAL026C, strain drs2, hits give low values",0.0682 (active)
same,normalized growth,"locus YAL030W, strain snc1, hits give low values",0.0564 (active)
same,normalized growth,"locus YAL040C, strain CLN3, hits give low values",0.308 (active)
same,normalized growth,"locus YBL061C, strain skt5, hits give low values",0.062 (active)
same,normalized growth,"locus YBR009C, strain hhf1, hits give low values",0.0652 (active)
same,normalized growth,"locus YBR021W, strain FUR4, hits give low values",0.0934 (active)
same,normalized growth,"locus YBR023C, strain chs3, hits give low values",0.0638 (active)
same,normalized growth,"locus YBR171W, strain sec66, hits give low values",0.0771 (active)
same,normalized growth,"locus YBR229C, strain ROT2, hits give low values",0.426 (active)
same,normalized growth,"locus YBR231C, strain swc5, hits give low values",0.0656 (active)
same,normalized growth,"locus YBR279W, strain paf1, hits give low values",0.063 (active)
same,normalized growth,"locus YCL011C, strain gbp2, hits give low values",0.0576 (active)
same,normalized growth,"locus YCL016C, strain dcc1, hits give low values",0.065 (active)
same,normalized growth,"locus YCL029C, strain bik1, hits give low values",0.135 (active)
same,normalized growth,"locus YCL061C, strain MRC1 (second series), hits give low values",0.936 (active)
same,normalized growth,"locus YCL061C, strain MRC1, hits give low values",0.0667 (active)
same,normalized growth,"locus YCL069W, strain vba3, hits give low values",0.0629 (active)
same,normalized growth,"locus YCR088W, strain abp1, hits give low values",0.062 (active)
same,normalized growth,"locus YDL005C, strain med2, hits give low values",0.0753 (active)
same,normalized growth,"locus YDL035C, strain GPR1, hits give low values",0.0484 (active)
same,normalized growth,"locus YDL040C, strain nat1, hits give low values",0.0568 (active)
same,normalized growth,"locus YDL074C, strain BRE1, hits give low values",0.0817 (active)
same,normalized growth,"locus YDL101C, strain DUN1, hits give low values",0.068 (active)
same,normalized growth,"locus YDL134C, strain PPH21, hits give low values",0.0516 (active)
same,normalized growth,"locus YDL185W, strain tfp1, hits give low values",0.788 (active)
same,normalized growth,"locus YDL192W, strain arf1, hits give low values",0.0621 (active)
same,normalized growth,"locus YDR001C, strain nth1, hits give low values",0.0666 (active)
same,normalized growth,"locus YDR069C, strain doa4, hits give low values",0.0647 (active)
same,normalized growth,"locus YDR101C, strain arx1, hits give low values",0.101 (active)
same,normalized growth,"locus YDR137W, strain rgp1, hits give low values",0.0968 (active)
same,normalized growth,"locus YDR150W, strain NUM1, hits give low values",0.0605 (active)
same,normalized growth,"locus YDR159W, strain sac3, hits give low values",0.0932 (active)
same,normalized growth,"locus YDR162C, strain NBP2, hits give low values",0.0518 (active)
same,normalized growth,"locus YDR195W, strain ref2",0.121 (active)
same,normalized growth,"locus YDR297W, strain sur2, hits give low values",0.0658 (active)
same,normalized growth,"locus YDR318W, strain mcm21, hits give low values",0.0632 (active)
same,normalized growth,"locus YDR334W, strain swr1, hits give low values",0.066 (active)
same,normalized growth,"locus YDR335W, strain msn5, hits give low values",0.0613 (active)
same,normalized growth,"locus YDR363W, strain ESC2, hits give low values",0.997
same,normalized growth,"locus YDR388W, hits give low values",0.0574 (active)
same,normalized growth,"locus YDR392W, strain spt3, hits give low values",0.103 (active)
same,normalized growth,"locus YDR502C, strain sam2, hits give low values",0.0592 (active)
same,normalized growth,"locus YEL003W, strain gim4, hits give low values",0.0548 (active)
same,normalized growth,"locus YEL037C, strain rad23, hits give low values",0.0581 (active)
same,normalized growth,"locus YEL061C, strain CIN8 (second series), hits give low values",0.0638 (active)
same,normalized growth,"locus YEL061C, strain CIN8, hits give low values",0.0531 (active)
same,normalized growth,"locus YER015W, strain faa2, hits give low values",0.0589 (active)
same,normalized growth,"locus YER016W, strain bim1, hits give low values",0.0621 (active)
same,normalized growth,"locus YER110C, hits give low values",0.0748 (active)
same,normalized growth,"locus YER111C, strain swi4, hits give low values",0.0842 (active)
same,normalized growth,"locus YER155C, strain BEM2 (second series), hits give low values",0.092 (active)
same,normalized growth,"locus YER155C, strain BEM2, hits give low values",0.0787 (active)
same,normalized growth,"locus YER167W, strain BCK2, hits give low values",0.0526 (active)
same,normalized growth,"locus YFR010W, strain ubp6, hits give low values",0.0704 (active)
same,normalized growth,"locus YGL078C, strain dbp3, hits give low values",0.0558 (active)
same,normalized growth,"locus YGL086W, strain mad1, hits give low values",0.0539 (active)
same,normalized growth,"locus YGL167C, strain pmr1, hits give low values",0.0736 (active)
same,normalized growth,"locus YGL173C, strain kem1, hits give low values",0.0686 (active)
same,normalized growth,"locus YGL227W, strain vid30, hits give low values",0.0649 (active)
same,normalized growth,"locus YGL240W, strain doc1, hits give low values",0.0818 (active)
same,normalized growth,"locus YGL248W, strain PDE1, hits give low values",0.0479 (active)
same,normalized growth,"locus YGL253W, strain hxk2, hits give low values",0.0556 (active)
same,normalized growth,"locus YGR078C, strain PAC10, hits give low values",0.0528 (active)
same,normalized growth,"locus YGR135W, strain pre9, hits give low values",0.0614 (active)
same,normalized growth,"locus YGR229C, strain SMI1, hits give low values",0.0585 (active) and 0.186 (active)
same,normalized growth,"locus YGR252W, strain gcn5, hits give low values",0.111 (active)
same,normalized growth,"locus YHR013C, strain ard1, hits give low values",0.114 (active)
same,normalized growth,"locus YHR027C, strain rpn1, hits give low values",0.0617 (active)
same,normalized growth,"locus YHR030C, strain SLT2, hits give low values",0.0521 (active) and 0.114 (active)
same,normalized growth,"locus YHR079C, strain IRE1 (second series), hits give low values",0.0828 (active)
same,normalized growth,"locus YHR079C, strain IRE1, hits give low values",0.111 (active)
same,normalized growth,"locus YHR094C, strain hxt1, hits give low values",0.0606 (active)
same,normalized growth,"locus YHR129C, strain ARP1, hits give low values",0.0581 (active)
same,normalized growth,"locus YHR142W, strain chs7, hits give low values",0.0762 (active)
same,normalized growth,"locus YHR200W, strain rpn10, hits give low values",0.0631 (active)
same,normalized growth,"locus YIL066C, strain RNR3, hits give low values",0.0508 (active)
same,normalized growth,"locus YIL073C, strain SPO22, hits give low values",0.104 (active)
same,normalized growth,"locus YIL125W, strain kgd1, hits give low values",0.0593 (active)
same,normalized growth,"locus YIR030C, strain dcg1, hits give low values",0.0587 (active)
same,normalized growth,"locus YJL092W, strain hpr5, hits give low values",0.0611 (active)
same,normalized growth,"locus YJL095W, strain BCK1 (second series), hits give low values",0.0583 (active)
same,normalized growth,"locus YJL095W, strain BCK1, hits give low values",0.0582 (active) and 0.114 (active)
same,normalized growth,"locus YJL115W, strain asf1, hits give low values",0.0765 (active)
same,normalized growth,"locus YJL129C, strain trk1, hits give low values",0.0869 (active)
same,normalized growth,"locus YJL134W, strain LCB3, hits give low values",0.0503 (active)
same,normalized growth,"locus YJL154C, strain vps35, hits give low values",0.0608 (active)
same,normalized growth,"locus YJL164C, strain tpk1, hits give low values",0.0649 (active)
same,normalized growth,"locus YJL166W, strain qcr8, hits give low values",0.0615 (active)
same,normalized growth,"locus YJL168C, strain set2, hits give low values",0.0602 (active)
same,normalized growth,"locus YJL187C, strain SWE1 (second series), hits give low values",0.102 (active)
same,normalized growth,"locus YJL187C, strain SWE1, hits give low values",0.0577 (active)
same,normalized growth,"locus YJR043C, strain POL32, hits give low values",0.0598 (active)
same,normalized growth,"locus YJR066W, strain TOR1, hits give low values",0.00329 (active)

# From PubChem BioAssay AID1159580 (chemical genetic matrix, 2015)
